Measurements reported in PubChem BioAssay.
Inconclusive results are not listed. The source made the active and inactive calls.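 The calls were made as follows, unless noted: active = RAM network inhibition above 8.4% in each of two replicates, 3 SD over the compound average; inconclusive = above 8.4% inhibition in only one replicate; inactive = 8.4% inhibition or less in each replicate.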

What was measured:
[1] = SK-BR-3 cell growth inhibitors, pilot screen, 24 h, human (AID 572;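 active = viability at or below 10% of carrier control in both of two separate runs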;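 also: compound exposure lasted between 18 and 24 h rather than exactly 24 h; 100% = carrier-treated control wells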); settings: SK-BR-3 viability, CellTiter-Glo luminescence, at 10 µM, stronger effect = lower value
[2] = HUVEC growth inhibition – cell-based, human, primary screen (AID 575;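 active = viability at or below 30% in both replicate assays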;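 also: 100% = median of untreated cell wells with 0.1% DMSO on each plate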); settings: HUVEC proliferation, CellTiter-Glo luminescence, 72 h; at 10 µM; stronger effect = lower value
[3] = growth inhibitors of H69AR lung tumor, primary screen, human, duplicate replicates (AID 580;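 active = viability at or under a set limit in both replicates, limit being median viability minus 3 SD, cut at about 48% in these data, passing the limit was not always enough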;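 also: 100% = mean luminescence of untreated wells and 0% = no signal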); settings: H69AR lung tumor cells viability, ATP luminescence, 72 h; at 10 µM; stronger effect = lower value
[4] = reversal of MRP1-mediated doxorubicin resistance, pilot screen, H69AR cells, doxorubicin co-treatment (AID 601;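 active = viability loss from added drug above about 55%, and viability with drug at most 40%, in both replicates, limit read from the data, passing the limit was not always enough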); settings: CellTiter-Glo, 72 h, at 10 µM; for differential viability (reversal): stronger effect = higher value
[5] = 384-well plate pilot, post-Golgi transport modulator project, inhibition of yeast transport mutant growth (AID 636; in the data active = inhibition above about 31%); settings: absorbance 615 nm, about 18 h, stronger effect = higher value
[6] = growth suppression of yeast trafficking mutant, preliminary HTS, modulators of trafficking downstream of Golgi apparatus project, 1536-format plate, OD 615 nm (AID 637; in the data active = inhibition above about 30%); settings: yeast transport mutant growth, absorbance 615 nm, 18 h; stronger effect = higher value
[7] = OD615 S. cerevisiae growth inhibition, permissive medium, pilot counter-assay, permissive growth control for S. cerevisiae lifespan shortening project (AID 705;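 active = growth inhibition above 25% in both replicates, a cutoff set 3 SD above the mean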); settings: OD615, 24 h, at 10 µM, stronger effect = higher value
[8] = Restrictive medium S. cerevisiae growth inhibition, OD615, pilot screen of yeast lifespan reduction project, restrictive growth control (AID 706;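 active = growth inhibition above a set limit, 3 SD over mean compound inhibition, in both replicates, cut at about 43% in these data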;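 also: modified DeaD lifespan yeast strain shifted to restrictive glucose medium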); settings: OD615, 48 h, at 10 µM, stronger effect = higher value
[9] = viability gain of MRP-1-high H69AR cells under doxorubicin, pilot screen, MRP-1 activator project, CellTiter-Glo, duplicate (AID 807;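 active = viability increase at or above a cutoff of the median across tested compounds plus 3 SD, cut at about 8.5% in these data, passing the limit was not always enough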;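 also: compound pretreatment 18-22 h then 72 h combined with doxorubicin; 0% = doxorubicin alone and 100% = vehicle without doxorubicin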); settings: H69AR viability with doxorubicin, CellTiter-Glo luminescence; at 10 µM; stronger effect = higher value
[10] = growth suppression of beta-catenin knockout HCT116, pilot screen, human colon tumor cells (AID 823;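 active = cell viability at or below a set limit in both duplicate runs, the limit being the all-compound median minus 4 SD, cut at about 23% in these data, passing the limit was not always enough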;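 also: 0% = wells killed by 20 µM Hyamine and 100% = untreated DMSO cell wells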); settings: CellTiter-Glo, 60 h, at 10 µM, stronger effect = lower value
[11] = growth suppression of PTEN-deleted HCT116, pilot screen, cell-based, HCT116 clonal line, CellTiter-Glo (AID 824;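 active = viability at or below 27.92% in each of two runs, the all-compound median minus 4 SD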;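 also: 0% = 20 µM Hyamine control and 100% = vehicle cell control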); settings: 60 h, at 10 µM, stronger effect = lower value
[12] = inhibitors of the yeast RAM network, pilot screen, dse1pr::URA3 reporter, 5-FOA selection (AID 869;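 active = inhibition over a set limit, the all-compound mean plus 3 SD, in both replicate runs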;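 also: 0% = DMSO wells with no growth and 100% = 10 µM 1-NA-PP1 with full growth; RAM network block rescues cells from 5-FOA so hits raise OD615 growth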); settings: S. cerevisiae dse1pr::URA3 5-FOA growth, OD615, 2 d; at 10 µM; stronger effect = higher value; strain carries analog-sensitive mutant Cbk1 kinase
[13] = RAM signaling pathway blockade in yeast – S. cerevisiae, Pdr1DBD-CYC8 efflux-inhibited sensitized strain, primary screen (AID 1298);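 also: 0% = DMSO untreated cells without growth and 100% = 10 µM 1-NA-PP1 full growth; higher means more yeast growth rescued from 5-FOA killing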; settings: S. cerevisiae cbk1-as DSE1-URA3 strain, 5-FOA growth OD615, 2 d; at 50 µM; stronger effect = higher value
[14] = H69AR cells + 2 uM doxorubicin, measured here: viability with 2 uM doxorubicin, stronger effect = lower value
[15] = H69AR cells, compound alone cytotoxicity

COCc1cc(C)nc(Nc2ccc(C)cc2C)c1C#N
inactive: viability [1] 70% | viability [2] 84.8% | viability [3] 104% | differential viability (reversal) ([4]; H69AR cells + 2 uM doxorubicin) 9.25% | inhibition [5] -2.43% | inhibition [6] 2.46% | growth inhibition [7] -9.57% | growth inhibition [8] -2.85% | viability increase [9] -4.12% | viability [10] 97.2% | viability [11] 90.6% | inhibition [12] 1.15% | RAM network inhibition [13] 0.15%
95.1%: viability [4, 14]
104%: viability [4, 15]

Brc1ccc2ncnc(Nc3ccc(N4CCOCC4)cc3)c2c1
77.8%: viability [4, 15]
inactive: viability [1] 86% | viability [3] 77.8% | differential viability (reversal) ([4]; H69AR cells + 2 uM doxorubicin) -14.1% | inhibition [5] -2.27% | inhibition [6] -4.36% | growth inhibition [7] -5.24% | growth inhibition [8] 11% | viability increase [9] -6.53% | viability [10] 81.9% | viability [11] 72.9% | inhibition [12] 1.01% | RAM network inhibition [13] 3.74%
91.9%: viability [4, 14]

O=C(Nc1ccncc1)c1cc2ccccc2o1
inactive: viability [1] 113% | viability [2] 101% | viability [3] 105% | differential viability (reversal) ([4]; H69AR cells + 2 uM doxorubicin) 13.8% | inhibition [5] -0.4% | inhibition [6] -0.36% | growth inhibition [7] -10.7% | growth inhibition [8] -6.96% | viability increase [9] -0.51% | viability [10] 95.7% | viability [11] 95.9% | inhibition [12] 1.73% | RAM network inhibition [13] 4.22%
91.1%: viability [4, 14]
105%: viability [4, 15]

CC(C)C(CO)NC(=O)CC(=O)NC(CO)C(C)C (centres undefined)
103%: viability [4, 15]
81.4%: viability [4, 14]
inactive: viability [1] 93% | viability [2] 101% | viability [3] 103% | differential viability (reversal) ([4]; H69AR cells + 2 uM doxorubicin) 21.4% | inhibition [5] -4.8% | inhibition [6] -0.91% | growth inhibition [7] -4.75% | growth inhibition [8] -1.44% | viability increase [9] -0.9% | viability [10] 105% | viability [11] 97.3% | inhibition [12] 2.15% | RAM network inhibition [13] 6.33%

Cc1ccc(-c2cc(C(F)F)n3ncc(C(=O)N4CCN(c5ccccn5)CC4)c3n2)cc1
56%: viability [4, 15]
52.2%: viability [4, 14]
inactive: viability [1] 99.5% | viability [2] 49.2% | differential viability (reversal) ([4]; H69AR cells + 2 uM doxorubicin) 3.75% | inhibition [5] -6.4% | inhibition [6] 6.5% | growth inhibition [7] -6.85% | growth inhibition [8] 4.28% | viability increase [9] -5.43% | viability [10] 54.3% | viability [11] 55.4% | inhibition [12] -1.01% | RAM network inhibition [13] 6.29%

CCNc1ccc(C(=O)OCC)cc1NC(=O)c1cc(S(=O)(=O)N2CCOCC2)ccc1C
90.5%: viability [4, 14]
inactive: viability [1] 108% | viability [2] 83.3% | viability [3] 98.5% | differential viability (reversal) ([4]; H69AR cells + 2 uM doxorubicin) 8.02% | inhibition [5] 2.99% | inhibition [6] 5.41% | growth inhibition [7] -9.95% | growth inhibition [8] -3.6% | viability increase [9] -5.71% | viability [11] 87.1% | inhibition [12] 0.96% | RAM network inhibition [13] 8.14%
98.5%: viability [4, 15]

COc1cc(C(=O)N2CCN(c3cc(Cl)ccc3Cl)CC2)cc(OC)c1OC
84.1%: viability [4, 14]
active: viability [2] 20.1% | viability [3] 29.8% | viability [11] 21.5%
29.8%: viability [4, 15]
inactive: viability [1] 77.5% | differential viability (reversal) ([4]; H69AR cells + 2 uM doxorubicin) -54.3% | inhibition [5] -4.27% | inhibition [6] 0% | growth inhibition [7] -13.2% | growth inhibition [8] -8.44% | viability increase [9] -6.62% | inhibition [12] 0.575% | RAM network inhibition [13] 2.03%

c1ccc(-c2nnc(SCc3nc4ccccc4[nH]3)o2)cc1
inactive: viability [1] 94% | viability [2] 98.9% | viability [3] 88.8% | differential viability (reversal) ([4]; H69AR cells + 2 uM doxorubicin) 2.98% | inhibition [5] -5.6% | inhibition [6] 0.91% | growth inhibition [7] 7.59% | viability increase [9] -5.05% | viability [10] 93.5% | viability [11] 88.8% | inhibition [12] 1.33% | RAM network inhibition [13] 1.69%
88.8%: viability [4, 15]
85.8%: viability [4, 14]

FC(F)(F)COc1nc(N2CCCCC2)nc(N2CCNCC2)n1
92.3%: viability [4, 15]
77.4%: viability [4, 14]
inactive: viability [1] 82% | viability [2] 98.8% | viability [3] 92.3% | differential viability (reversal) ([4]; H69AR cells + 2 uM doxorubicin) 15% | inhibition [5] -4.86% | inhibition [6] -4% | growth inhibition [7] 4.64% | growth inhibition [8] -3.79% | viability increase [9] -3.4% | viability [10] 85.5% | viability [11] 84.5% | inhibition [12] 0.78% | RAM network inhibition [13] -2.05%

Cc1ccc(-c2oc3ccccc3c(=O)c2O)cc1
74.5%: viability [4, 14]
inactive: viability [1] 78.5% | viability [3] 67.8% | differential viability (reversal) ([4]; H69AR cells + 2 uM doxorubicin) -6.71% | inhibition [5] -3.87% | inhibition [6] -1.17% | growth inhibition [7] -12.1% | growth inhibition [8] -12.3% | viability increase [9] -5.56% | inhibition [12] 2.66% | RAM network inhibition [13] 0.63%
active: viability [10] 10.2% | viability [11] 11.8%
67.8%: viability [4, 15]

CCc1c(C)n([O-])c2c([n+]1=O)CCC2
97%: viability [4, 14]
103%: viability [4, 15]
inactive: viability [1] 104% | viability [2] 89.2% | viability [3] 103% | differential viability (reversal) ([4]; H69AR cells + 2 uM doxorubicin) 5.73% | inhibition [5] -5.54% | inhibition [6] -2.62% | growth inhibition [7] -8.65% | growth inhibition [8] -5.88% | viability increase [9] -0.78% | viability [10] 99.4% | viability [11] 102% | inhibition [12] 0.88% | RAM network inhibition [13] 3.44%
